Source: PubChem BioAssay (National Center for Advancing Translational Sciences (NCATS))
APE1 inh-1: blocks human APE1 abasic DNA cleavage; P27695; recombinant APE1, TAMRA/BHQ-2 abasic DNA cleavage fluorescence; Potency, µM (series often up to 65.8 µM), most hits filed as inhibitors; 350,000 tested, 0.35% active; AID 2517; also: nearly all actives have a fitted effect of over 55% in size
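Measures dequenching upon AP-site incision of a 5'-TAMRA/3'-BHQ-2 THF-containing duplex, 50 nM; human APE1 0.75 nM after 15 min room-temperature exposure to compound; kinetic three-point read at one-minute spacing.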
RECQ1 helicase: blocks DNA unwinding by human RECQ1. RECQ1 DNA unwinding, red fluorescence kinetic read. Potency, µM (titrated, usually from 57.3 µM), most hits filed as inhibitors. 240,000 tested, 0.54% active. AID 2549; also: nearly all actives have a fitted effect of over 30% in size
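50 nM RECQ1T1 preincubated 15 min with compound in Tris pH 8.0 buffer with MgCl2, DTT, Tween-20 and 2.5 ug/ml poly(dI-dC); started with 200 nM TAMRA/BHQ-2 forked duplex and 2 mM ATP. Unwinding read as fluorescence (525/598 nm), two reads 2 h apart.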
L3MBTL1 inh-1: inhibitors of human L3MBTL1; 230,000 tested, 0.66% active; AID 485360; AlphaScreen L3MBTL1–H3K9me1 peptide binding; Potency, µM (doses to about 57.1 µM), usual class: inhibitors; Q9Y468; also: nearly all actives have a fitted effect of over 60% in size
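L3MBTL1 (50 nM) pre-complexed 30 min with biotinylated H3(1-15)K9me1 peptide (75 nM), then compounds added for 30 min at room temperature; AlphaScreen streptavidin donor/nickel chelate acceptor beads (10 ug/mL final) read after 30 min dark incubation.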
BLM helicase inh: Bloom syndrome helicase (human) inhibition | 350,000 tested, 0.2% active | recombinant BLM DNA unwinding, fluorescence dequenching | P54132 | AID 2528 | Potency, µM (series often up to 56.1 µM), hits mostly inhibitors; also: nearly all actives have a fitted effect of over 35% in size
KDM4E inh: JMJD2E (human) inhibition; JMJD2E catalytic domain, FDH-coupled NADH fluorescence (FDH is formaldehyde dehydrogenase); Potency, µM (highest dose often 57.1 µM), most hits filed as inhibitors; 230,000 tested, 1.6% active; AID 2147; active = well fitted inhibition curve with a large enough effect, not every such curve was filed as active; inconclusive = small, poorly fitted or top-dose-only effect, or another doubt; inactive = no such curve, though single readings can be large or run the other way; also: nearly all actives have a fitted effect of over 50% in size
Target sequence (B2RXH2 1-337 limits assumed): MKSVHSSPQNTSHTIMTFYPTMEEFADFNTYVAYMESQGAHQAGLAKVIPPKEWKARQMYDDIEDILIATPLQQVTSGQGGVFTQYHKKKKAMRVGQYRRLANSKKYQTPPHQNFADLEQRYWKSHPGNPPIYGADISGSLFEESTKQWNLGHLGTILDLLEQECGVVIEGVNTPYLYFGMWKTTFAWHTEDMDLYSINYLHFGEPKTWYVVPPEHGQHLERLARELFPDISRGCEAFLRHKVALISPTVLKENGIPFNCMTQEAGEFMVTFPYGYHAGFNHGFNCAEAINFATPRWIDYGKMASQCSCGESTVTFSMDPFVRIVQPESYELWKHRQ
DNA dye displace: counter-screen for APE1 inhibitors: DNA dye displacement. shares compounds with APE1 inh-1. DNA fluorescent dye displacement counterscreen, fluorescence. Potency, µM (series often up to 28.5 µM), usual class: inhibitors. 480 tested, 7% active;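 also: loss of thiazole orange fluorescence as the dye is displaced from duplex DNA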
Endo IV inh: counter-screen for APE1 inhibitors: inhibitors of E. coli endonuclease IV | 560 tested, 4% active | Potency, µM (series often up to 27.1 µM), hits mostly inhibitors | shares compounds with APE1 inh-1 | E. coli Endo IV, fluorogenic AP-site DNA cleavage | AID 2565
APE1 inh-2: APE1 (human) endonuclease inhibition, confirmation | purified APE1, fluorogenic abasic-site DNA cleavage | shares compounds with APE1 inh-1 | 750 tested, 44% active | Potency, µM (highest dose often 57.1 µM), most hits filed as inhibitors; also: nearly all actives have a fitted effect of over 30% in size
APE1 FP: compounds that displace a DNA probe from human APE1 | Potency, µM (series often up to 28.5 µM), hits mostly inhibitors | shares compounds with APE1 inh-1 | APE1 binding to TAMRA-labelled double-stranded DNA, fluorescence polarization displacement | 480 tested, 7% active | AID 2573
RECQ1 conf: confirmation of human RECQ1 helicase inhibitors; AID 2708; shares compounds with RECQ1 helicase; RECQ1 helicase DNA unwinding, fluorescence; Potency, µM (top dose mostly 229 µM), actives largely listed as inhibitors; 610 tested, 28% active; also: nearly all actives have a fitted effect of over 45% in size
ADP FP counter: displaces ADP in a fluorescence polarization counter-screen for RECQ1 hits | shares compounds with RECQ1 helicase | ADP fluorescence polarization displacement counterscreen | Potency, µM (titrated, usually from 228 µM), usual class: inhibitors | 530 tested, 27% active | AID 2711; also: nearly all actives have a fitted effect of over 45% in size
L3MBTL1 inh-2: blocks human L3MBTL1 methyl-lysine binding; 500 tested, 91% active; Potency, µM, actives largely listed as inhibitors; L3MBTL1 methyl-lysine binding inhibition, biochemical qHTS; shares compounds with L3MBTL1 inh-1; AID 540279; also: nearly all actives have a fitted effect of over 70% in size
AlphaScreen ctr2: counter-screen for L3MBTL1 inhibitors: AlphaScreen signal interference; shares compounds with L3MBTL1 inh-1; AlphaScreen counterscreen, signal inhibition; Potency, µM (highest dose often 57.1 µM), hits mostly inhibitors; 500 tested, under 10 active; AID 602224
Large screens that a line does not name were inactive (follow-up assays come after a bar, where shown); ! = a repeat was not active. This is one part of a sample in which hits are shown more often than they occur. Unless noted, calls follow the shape of the dose curve; as a rule, active = well fitted curve in the direction sought with a large enough effect; inconclusive = small, poorly fitted or top-dose-only effect, or another doubt; inactive = no such curve, though single readings can be large; an effect the other way counts as inactive or inconclusive.

NC(Cc1cc(O)c(O)cc1O)C(=O)O (stereo not drawn)	APE1 inh-1 0.11µM, RECQ1 helicase 0.63µM, L3MBTL1 inh-1 0.16µM, KDM4E inh 13µM (no result: BLM helicase inh) | Endo IV inh inactive | APE1 inh-2 0.79µM | RECQ1 conf 45µM | ADP FP counter 20µM
N[C@@H](Cc1cc(I)c(O)c(I)c1)C(=O)O	RECQ1 helicase inconclusive
CC(N)C(O)c1ccc(O)c(O)c1 (stereo not drawn)	APE1 inh-1 1.4µM!, RECQ1 helicase 7.1µM!, KDM4E inh 16µM (no result: L3MBTL1 inh-1) | DNA dye displace inactive | Endo IV inh inactive | APE1 inh-2 inactive | APE1 FP inactive | RECQ1 conf inconclusive | ADP FP counter 14µM
O=C1C=CC(=O)c2c(O)cccc21	APE1 inh-1 0.32µM, RECQ1 helicase 4.5µM, BLM helicase inh 5.6µM, KDM4E inh 7.1µM (no result: L3MBTL1 inh-1) | Endo IV inh inactive | APE1 inh-2 inconclusive | RECQ1 conf 7.9µM | ADP FP counter inconclusive
Cc1cc(/C=C2\C(=O)NC(=O)N(c3cccc(F)c3)C2=O)c(C)n1-c1cc(C(=O)O)cc(C(=O)O)c1	APE1 inh-1 inconclusive, L3MBTL1 inh-1 7.9µM, KDM4E inh inconclusive | DNA dye displace inactive | Endo IV inh inactive | APE1 inh-2 inconclusive | APE1 FP inactive | L3MBTL1 inh-2 1.5 | AlphaScreen ctr2 inactive
COC(=O)C1=C(c2ccc(F)cc2F)C[C@@H]2CC[C@H]1N2C(=O)NC1Cc2ccccc2C1	none (no result: RECQ1 helicase, BLM helicase inh, KDM4E inh)
Oc1ccccc1O	APE1 inh-1 28µM!, RECQ1 helicase 16µM!, L3MBTL1 inh-1 18µM, KDM4E inh 14µM (no result: BLM helicase inh) | Endo IV inh inactive | APE1 inh-2 inactive
COc1ccc2[nH]cc(C3=CCNCC3)c2c1	KDM4E inh inconclusive (no result: L3MBTL1 inh-1)
CCC1C(=O)OCC1Cc1cncn1C (stereo not drawn)	none (no result: L3MBTL1 inh-1)
NCCc1cc(O)c(O)cc1O	APE1 inh-1 0.4µM, RECQ1 helicase 8.9µM, BLM helicase inh inconclusive, KDM4E inh 6.3µM (no result: L3MBTL1 inh-1) | DNA dye displace inconclusive | Endo IV inh inactive | APE1 inh-2 inconclusive | APE1 FP 28µM! | RECQ1 conf 126µM | ADP FP counter 100µM
O=C(CCl)Nc1nccs1	none (no result: L3MBTL1 inh-1)
COc1cc(CNCCc2ccc3c(c2)OCO3)cc(OC)c1OC	KDM4E inh inconclusive
Cc1nnc2n1-c1ccc(Br)cc1C(c1ccccc1Cl)=NC2	none
CC(C)[C@@]1(NC(=O)[C@@H]2C=C3c4cccc5[nH]cc(c45)C[C@H]3N(C)C2)O[C@@]2(O)[C@@H]3CCCN3C(=O)[C@H](Cc3ccccc3)N2C1=O	APE1 inh-1 inconclusive, KDM4E inh inconclusive
CCOP(=S)(OCC)SCC(=O)NC(C)(CC)C(=O)O (stereo not drawn)	none (no result: L3MBTL1 inh-1)
